PrP UTR inh: inhibition of PrP 5' UTR reporter expression | cell-based PrP 5' UTR mRNA reporter, plate reader | inhibition, % (no concentration beside the values) | hit rate 0.35% among 340,000 | AID 488862, 2010; in the data active = inhibition above about 52%; note: 0 = median of the neutral control wells
Sa RN4220 lethal: growth inhibition of S. aureus RN4220, primary screen, OD600 | AID 1259311, 2017 | 16 h | hit rate 0.33% among 330,000 | inhibition, % (test concentration not listed); in the data active = inhibition above about 85%;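 note: plate controls were untreated cells for no effect and reference antibiotic for full effect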
Sa ugtP lethal: growth inhibition of ugtP-null S. aureus, primary screen, RN4220 ugtP deletion, OD600; 16 h; growth inhibition, % (test concentration not listed); hit rate 0.54% among 330,000; in the data active = growth inhibition above about 68%;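 note: plate controls were untreated wells for no effect and antibiotic for full effect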
PrPC TRFRET: inhibitors of human cell surface prion protein PrPC, primary screen, cell-based, TR-FRET; Major prion protein (Homo sapiens), P04156; TR-FRET read-out; inhibition, % at 13.8 µM; hit rate 0.43% among 370,000; in the data active = inhibition above about 24%; note: 0% = median of the test wells and 100% = reference compound wells
PfHsp40 yeast: rescue of yeast from PfHsp40 toxicity, primary screen, S. cerevisiae, ATP luminescence | S. cerevisiae expressing PfHsp40, growth rescue | growth rescue, % at 12.5 µM | hit rate 0.68% among 340,000; in the data active = growth rescue above about 28%, passing the limit was not always enough;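 note: yeast W303a lacking pdr1 and pdr3 grown in galactose medium; growth measured after three days at 30 °C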
CCHFV vOTU inh: CCHFV vOTU protease inhibitors, primary screen, biochemical, Pep-AMC substrate, fluorescence; Crimean-Congo hemorrhagic fever virus L polyprotein viral ovarian tumor (vOTU) protease …; inhibition, % at 11.5 µM; hit rate 0.55% among 370,000; AID 651958, 2012; in the data active = inhibition above about 30%; note: 0% = vehicle wells with enzyme and 100% = no enzyme wells
* hit, by the source's call. Rows were chosen to be rich in hits. Some 2.1% of all compounds tested hit in one or more screens of this group.

Screening COc1ccc(C#Cc2c(-c3ccccc3)n(-c3ccccc3)c3ccc(CO)cc23)cc1 returned PrP UTR inh -2.2, Sa RN4220 lethal -9.7, Sa ugtP lethal -0.3, PrPC TRFRET 13.3, PfHsp40 yeast 65.4* and CCHFV vOTU inh -23.5.
O=C(C1=C(O)C(=O)N(CCN2CCOCC2)C1c1cccc([N+](=O)[O-])c1)c1cc2ccccc2o1 (stereo unspecified) was read as PrPC TRFRET 4.4 and CCHFV vOTU inh 4.5.
Screening CC1CN(C(C)CO)C(=O)c2cc(NC(=O)Nc3ccc(C(F)(F)F)cc3)ccc2OC1CN(C)C(=O)Nc1ccccc1 (stereo unspecified) returned Sa RN4220 lethal -8.1 and Sa ugtP lethal 8.4.
`CC(C)(C)OC(=O)C(Cc1ccccc1)NC(=O)c1nc[nH]c1C(=O)N1CCc2ccccc2C1` (stereo unspecified) gave Sa RN4220 lethal 2.7 and Sa ugtP lethal -13.1.
For CCOc1cc(/C=C/C(=O)c2ccc(O)cc2)ccc1OCC(=O)N(C)C the results were PrP UTR inh -14.3, Sa RN4220 lethal 26.2, Sa ugtP lethal 1.0, PrPC TRFRET -1.1, PfHsp40 yeast 0.6 and CCHFV vOTU inh 16.8.
Screening CCCOc1ccc(-c2c(C(=O)NN=Cc3cccs3)nnn2-c2nonc2N)cc1 returned Sa RN4220 lethal -4.6 and Sa ugtP lethal -2.5.
CN1c2ccsc2/C(=N/Nc2ccccc2)CS1(=O)=O was read as PrP UTR inh -46.9, PrPC TRFRET -8.2, PfHsp40 yeast 3.5 and CCHFV vOTU inh 8.6.
For Cc1ccc(-c2nc(-c3ccccc3)no2)cc1 the results were PrP UTR inh 9.3, Sa RN4220 lethal -1.3, Sa ugtP lethal -0.3, PrPC TRFRET -9.5, PfHsp40 yeast 0.4 and CCHFV vOTU inh 3.0.
`CC(C)C(NS(=O)(=O)c1cccc2nsnc12)C(=O)NC1CCCCC1` (stereo unspecified) gave PrP UTR inh 5.0, Sa RN4220 lethal 4.0, Sa ugtP lethal 5.5, PrPC TRFRET -22.1, PfHsp40 yeast -0.9 and CCHFV vOTU inh -0.4.
Screening CCOC(=O)c1sc(-c2cccc(C(F)(F)F)c2)nc1O returned PrP UTR inh -17.4, Sa RN4220 lethal 43.6, Sa ugtP lethal 0.1, PrPC TRFRET -10.8, PfHsp40 yeast 0.3 and CCHFV vOTU inh -0.6.
O=[N+]([O-])c1ccc(C=Nn2c(CO)nc3ccccc32)s1 was read as Sa RN4220 lethal 15.8 and Sa ugtP lethal -2.4.
COc1cc2c(c(OC)c1OC)-c1ccc(C(=O)O)cc1C(NC(C)=O)CC2 (stereo unspecified) was read as Sa RN4220 lethal 4.0 and Sa ugtP lethal 0.5.
O=C(O)c1ccccc1NC(c1ccccc1)c1ccc2cccnc2c1O (stereo unspecified) was read as PrP UTR inh -12.6, PrPC TRFRET 8.4, PfHsp40 yeast 322.0* and CCHFV vOTU inh -6.9.
C=C(C)COc1ccc(-c2[nH]ncc2-c2ccc(Br)cc2)c(O)c1 was read as PrP UTR inh -20.5, Sa RN4220 lethal -11.5, Sa ugtP lethal 79.9, PrPC TRFRET 3.0, PfHsp40 yeast 308.9* and CCHFV vOTU inh -7.1.
Screening Nc1nc(Cl)cc(N2CCC(c3cc(-c4ccc(Cl)cc4)n[nH]3)CC2)n1 returned PrP UTR inh -8.3, Sa RN4220 lethal 28.3, Sa ugtP lethal 94.2*, PrPC TRFRET 12.5, PfHsp40 yeast 5.3 and CCHFV vOTU inh -1.7.
For COc1ccc(-c2ccc(C3C4C=CCC[C@@]4(C)C(=O)N3Cc3ccccc3)c(F)c2)cc1OC (stereo partly specified) the results were Sa RN4220 lethal -3.3 and Sa ugtP lethal 11.3.
Screening COc1ccc(-c2sc3ccccc3c2C#Cc2cncn2C)cc1 returned PrP UTR inh -9.2, Sa RN4220 lethal 79.2, Sa ugtP lethal 97.1*, PrPC TRFRET -12.6, PfHsp40 yeast 413.8* and CCHFV vOTU inh 3.9.
CCOc1cc(C)c(Cl)cc1S(=O)(=O)NC1CC(C)(C)NC(C)(C)C1 was read as PrP UTR inh -12.7, Sa RN4220 lethal 0.3, Sa ugtP lethal 2.7, PrPC TRFRET 0.6, PfHsp40 yeast -0.1 and CCHFV vOTU inh -4.6.
Screening C#CCOCCOCCOCCNc1nc(N2CCN(C(=O)C(CCCCN)n3cc(C(N)C(C)CC)nn3)CC2)nc(N2CCN(C(=O)C(C(C)CC)n3cc(C(N)CO)nn3)CC2)n1 (stereo unspecified) returned Sa RN4220 lethal -1.1 and Sa ugtP lethal -17.6.
O=c1c2cc(Br)ccc2nc(-c2ccc(Cl)cc2)n1O was read as PrP UTR inh -12.2, Sa RN4220 lethal 98.5*, Sa ugtP lethal 99.1*, PrPC TRFRET 1.6, PfHsp40 yeast -1.4 and CCHFV vOTU inh -10.8.
Screening c1ccc2nc3c(ccc4ccccc43)cc2c1 returned PrP UTR inh -88.9, Sa RN4220 lethal -4.2, Sa ugtP lethal 38.5, PrPC TRFRET -4.6, PfHsp40 yeast 2.1 and CCHFV vOTU inh 2.2.
CC[C@@H](O)C[C@H]1CCC[C@@]2(C[C@@H]3OC(=O)/C=C/[C@@](C)(O)[C@@H](O)[C@H](C)[C@@H](O)[C@H](OC4CCC(N(C)C)C(C)O4)[C@@H](O)[C@](C)(O)CCCCC/C=C/[C@@H]4CC(C)(C)O[C@@]4(O)C[C@H](O2)[C@H]3C)O1 (stereo partly specified) was read as PrP UTR inh -24.0, PrPC TRFRET 21.9, PfHsp40 yeast 55.6* and CCHFV vOTU inh 10.8.
CCOC1OC(C(=O)N2CCOCC2)=CC(c2ccc(C(F)(F)F)cc2)C1CCCO (stereo unspecified) was read as Sa RN4220 lethal 9.3 and Sa ugtP lethal 6.8.
For COc1ccc(COC(=O)NN=C(C)CC(=O)Nc2c(C)cc(C)cc2C)cc1 the results were Sa RN4220 lethal 4.4 and Sa ugtP lethal -4.6.
Cc1cc2c(cn1)C(CCC#N)(CCC#N)c1ccccc1-2 was read as PrP UTR inh -35.6, Sa RN4220 lethal -1.9, Sa ugtP lethal -2.4, PrPC TRFRET -1.2, PfHsp40 yeast 54.4* and CCHFV vOTU inh -6.5.
`Cc1cc(C)cc(C(=O)NC(=S)Nc2ccc(Cc3ccncc3)cc2)c1` gave PrP UTR inh -18.5, Sa RN4220 lethal 1.7, Sa ugtP lethal 86.7*, PrPC TRFRET -5.6, PfHsp40 yeast 5.4 and CCHFV vOTU inh 0.1.
Screening CCOc1ccc(C=NNc2ccc(S(=O)(=O)Nc3ccccc3C(=O)O)cc2[N+](=O)[O-])cc1 returned PrP UTR inh -14.4, Sa RN4220 lethal -5.8, Sa ugtP lethal 91.2* and PfHsp40 yeast -0.3.
`Cc1cccc(OCCOC(=O)C2CCN(S(=O)(=O)c3cccs3)CC2)c1` gave PrP UTR inh -5.7, Sa RN4220 lethal 1.7, Sa ugtP lethal 2.5, PrPC TRFRET -5.1, PfHsp40 yeast 101.6* and CCHFV vOTU inh 1.4.
Screening O=C1C2C(c3ccc(F)cc3)N3C(=O)N(c4ccccc4)C(=O)[C@@]3(Cc3ccccc3)C2C(=O)N1C1CCCCC1 (stereo partly specified) returned Sa RN4220 lethal 2.6 and Sa ugtP lethal 5.5.
COc1ccc(S(=O)(=O)NC2CCCCC2)c(C)c1C was read as PrP UTR inh 0.5, Sa RN4220 lethal 2.4, Sa ugtP lethal -2.3, PrPC TRFRET 1.7, PfHsp40 yeast 86.0* and CCHFV vOTU inh 9.5.

Bioassay records deposited in PubChem BioAssay by several laboratories.
